# According to publication PMC11102866, “Nucleosome-bound NR5A2 structure reveals pioneer factor mechanism by DNA minor groove anchor competition”:
# Where a chain is given by its changes, count along the chain named. Names may count otherwise.
# B1: 74 (nucleosome)
# DNA 1: ATCCTGGAGAATCCCGGTGCCGAGGCCGCTCAATTGGTCGTAGACAGCTCTAGCACCGCTTAAACGCACGTACGCGTCAAGGCCAGCGTTTTAACCGCCAAGGGGATTACTCCCTAGTCTCCAGGCACGTGTCAGATATATACATCCTGTGAT
# DNA 2: ATCACAGGATGTATATATCTGACACGTGCCTGGAGACTAGGGAGTAATCCCCTTGGCGGTTAAAACGCTGGCCTTGACGCGTACGTGCGTTTAAGCGGTGCTAGAGCTGTCTACGACCAATTGAGCGGCCTCGGCACCGGGATTCTCCAGGAT
# modifications: reconstituted with mouse histones H2A, H2B, H3.3 and H4
# B2: 75 (nucleosome)
# DNA 1: B1 DNA 1 with T77C, C78T, A79C, G81A, C83G, A85C, G86A
# DNA 2: B1 DNA 2 with C68T, T69G, G71C, C73T, T75G, G76A, A77G
# modifications: reconstituted with mouse histones H2A, H2B, H3.3 and H4
# B3: 81 (nucleosome)
# DNA 1: ATCCTGGAGAATCCCGGTGCCGAGGCCGCTCAATTGGTCGTAGACAGCTCTAGCACCGCTTAAACGCACGTACGCGCTGTCCCTCAAGGCCAAACCGCCAAGGGGATTACTCCCTAGTCTCCAGGCACGTGTCAGATATATACATCCTGTGAT
# DNA 2: ATCACAGGATGTATATATCTGACACGTGCCTGGAGACTAGGGAGTAATCCCCTTGGCGGTTTGGCCTTGAGGGACAGCGCGTACGTGCGTTTAAGCGGTGCTAGAGCTGTCTACGACCAATTGAGCGGCCTCGGCACCGGGATTCTCCAGGAT
# modifications: reconstituted with mouse histones H2A, H2B, H3.3 and H4
# B4: 76 (nucleosome)
# DNA 1: ATCCTGGAGAATCCCGGTGCCGAGGCCGCTCAATTGGTCGTAGACAGCTCTAGCACCGCTTAAACGCACGTACGCGCTTCAAGGCCAGTTTTAACCGCCAAGGGGATTACTCCCTAGTCTCCAGGCACGTGTCAGATATATACATCCTGTGAT
# DNA 2: ATCACAGGATGTATATATCTGACACGTGCCTGGAGACTAGGGAGTAATCCCCTTGGCGGTTAAAACTGGCCTTGAAGCGCGTACGTGCGTTTAAGCGGTGCTAGAGCTGTCTACGACCAATTGAGCGGCCTCGGCACCGGGATTCTCCAGGAT
# modifications: reconstituted with mouse histones H2A, H2B, H3.3 and H4
# B5: 77 (nucleosome)
# DNA 1: B4 DNA 1 with T79G, C80T, A81C, G83A, C85G, A87C, G88A
# DNA 2: B4 DNA 2 with C66T, T67G, G69C, C71T, T73G, G74A, A75C
# modifications: reconstituted with mouse histones H2A, H2B, H3.3 and H4
# B6: 78 (nucleosome)
# DNA 1: ATCCTGGAGAATCCCGGTGCCGAGGCCGCTCAATTGGTCGTAGACAGCTCTAGCACCGCTTAAACGCACGTACGCGCTGTTCAAGGCCATTTAACCGCCAAGGGGATTACTCCCTAGTCTCCAGGCACGTGTCAGATATATACATCCTGTGAT
# DNA 2: ATCACAGGATGTATATATCTGACACGTGCCTGGAGACTAGGGAGTAATCCCCTTGGCGGTTAAATGGCCTTGAACAGCGCGTACGTGCGTTTAAGCGGTGCTAGAGCTGTCTACGACCAATTGAGCGGCCTCGGCACCGGGATTCTCCAGGAT
# modifications: reconstituted with mouse histones H2A, H2B, H3.3 and H4
# B7: 79 (nucleosome)
# DNA 1: B6 DNA 1 with T81C, C82T, A83C, G85A, C87G, A89C, T90A
# DNA 2: B6 DNA 2 with A64T, T65G, G67C, C69T, T71G, G72A, A73G
# modifications: reconstituted with mouse histones H2A, H2B, H3.3 and H4
# B8: 80 (nucleosome)
# DNA 1: B3 DNA 1 with C83T, T84C, C85A, A87G, G89C, C91A, A92T
# DNA 2: B3 DNA 2 with T62A, G63T, C65G, T67C, G69T, A70G, G71A
# modifications: reconstituted with mouse histones H2A, H2B, H3.3 and H4
# Target: NR5A2 wild type;histone octamer (Homo sapiens;, UniProt O00482;C0HKE1;Q6ZWY9;P84244;P62806 1-541;2-130;2-126;2-136;2-103, |)
# Experiment: SeEN-seq (EMSA of nucleosome library followed by sequencing); 0.8 uM human NR5A2; 20 mM Tris-HCl pH 7.5, 120 mM NaCl, 1 mM MgCl2, 10 uM ZnCl2, 1 mM DTT, 100 ug/ml BSA, room temperature, 30 min; 0.1 uM nucleosome library; high values mean tight binding
row,Binder,binding signal
1,B1,"1.21 log2 enrichment (bound/unbound, relative to Widom 601)"
2,B2,"1.29 log2 enrichment (bound/unbound, relative to Widom 601)"
3,B3,"0.772 log2 enrichment (bound/unbound, relative to Widom 601)"
4,B4,"1.83 log2 enrichment (bound/unbound, relative to Widom 601)"
5,B5,"1.48 log2 enrichment (bound/unbound, relative to Widom 601)"
6,B6,"1.77 log2 enrichment (bound/unbound, relative to Widom 601)"
7,B7,"1.33 log2 enrichment (bound/unbound, relative to Widom 601)"
8,B8,"0.765 log2 enrichment (bound/unbound, relative to Widom 601)"

# Target: mouse Nr5a2 wild type;histone octamer (Mus musculus;, UniProt P45448;C0HKE1;Q6ZWY9;P84244;P62806 1-560;2-130;2-126;2-136;2-103, |)
# Experiment: SeEN-seq (EMSA of nucleosome library followed by sequencing); 1.2 uM mouse Nr5a2; 20 mM Tris-HCl pH 7.5, 120 mM NaCl, 1 mM MgCl2, 10 uM ZnCl2, 1 mM DTT, 100 ug/ml BSA, room temperature, 30 min; 0.1 uM nucleosome library; high values mean tight binding
row,Binder,binding signal
1,B1,"1.39 log2 enrichment (bound/unbound, relative to Widom 601)"
2,B2,"1.36 log2 enrichment (bound/unbound, relative to Widom 601)"
3,B3,"0.954 log2 enrichment (bound/unbound, relative to Widom 601)"
4,B4,"2.16 log2 enrichment (bound/unbound, relative to Widom 601)"
5,B5,"1.71 log2 enrichment (bound/unbound, relative to Widom 601)"
6,B6,"2.13 log2 enrichment (bound/unbound, relative to Widom 601)"
7,B7,"1.29 log2 enrichment (bound/unbound, relative to Widom 601)"
8,B8,"0.924 log2 enrichment (bound/unbound, relative to Widom 601)"
